From PubChem
ELG1 genotoxic: induces genotoxicity in HEK293T cells with luciferase-tagged ELG1; HEK293T ELG1-luciferase reporter, luminescence, 16 h; Potency, µM (doses to about 46 µM), without a hit: at the top dose activity change, positive = activation, hits mostly activators; 330,000 compounds, 1.3% hits; note: % of control where 0% means no effect; nearly all actives have a fitted effect of over 60% in size
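HEK293T cells expressing luciferase-tagged ELG1 were exposed to compound or DMSO vehicle for 16 hr at 37 °C and 5% CO2. Luciferase activity was then measured with ONE-Glo after 30 min at room temperature.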
Rab9 prom act: activators of Rab9 promoter | Huh7 Rab9 promoter-luciferase reporter, luminescence, 24 h | Potency, µM (doses to about 9.22 µM), inactives show at the highest dose activation, negative = inhibition, hits mostly activators | 320,000 compounds, 2.8% hits | AID 485297; note: % of control where 0% means no effect; nearly all actives have a fitted effect of over 60% in size
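Promoter activation is measured as luciferase luminescence in Huh7 cells stably transfected with a Rab9 promoter–luciferase construct, following 24 h compound exposure at 37 °C and 10 min reagent incubation at ambient temperature.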
SMN2 splice enh: SMN2 splice variant enhancement. Potency, µM (top dose mostly 46.1 µM), for inactives: at the top dose activity change, positive = activation, usual class: activators. AID 1458. 210,000 compounds, 2.8% hits. HEK293 SMN2-luciferase splicing reporter, luminescence, 30-36 h; note: % of control where 0% means no effect; nearly all actives have a fitted effect of over 55% in size
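qHTS luciferase splicing reporter: luminescence rises when SMN2 exon 7 is included in transfected HEK293 cells. Compound exposure lasted 30-36 h at 37C, with 4.5 mM final sodium butyrate as control, followed by a ONE-Glo read.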
ELG1 repair inh: inhibitors of ELG1-dependent DNA repair in HEK293T cells | AID 504467 | HEK293T ELG1-luciferase reporter, luminescence, 16 h; DNA damage induced by 5-fluorouridine | Potency, µM (doses to about 46.1 µM), for the others: at the highest dose activity change, negative = inhibition, actives largely listed as inhibitors | 330,000 compounds, 2.3% hits; note: % is set by controls: 0 for no effect and ±100 for the full control effect; nearly all actives have a fitted effect of over 55% in size
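Step one: seed 2,000 cells per well. Step two: pin-transfer compound or DMSO alongside 5-fluorouridine. Step three: incubate 16 hr, 37 °C, 5% CO2. Step four: add ONE-Glo, wait 30 min, read luminescence.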
FLuc counter: inhibits or activates purified firefly luciferase, miR-21 counter-screen; P08659; 360,000 compounds, 6.9% hits; AID 588342; purified FLuc, Km substrates, luminescence inhibition; Potency, µM (top dose mostly 57.5 µM), inactives show at the top dose activity change, negative = inhibition, usual class: inhibitors;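 note: plate controls were vehicle for no effect and reference inhibitor for full effect; nearly all actives have a fitted effect of over 55% in size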
Target sequence (P08659 whole entry, looked up): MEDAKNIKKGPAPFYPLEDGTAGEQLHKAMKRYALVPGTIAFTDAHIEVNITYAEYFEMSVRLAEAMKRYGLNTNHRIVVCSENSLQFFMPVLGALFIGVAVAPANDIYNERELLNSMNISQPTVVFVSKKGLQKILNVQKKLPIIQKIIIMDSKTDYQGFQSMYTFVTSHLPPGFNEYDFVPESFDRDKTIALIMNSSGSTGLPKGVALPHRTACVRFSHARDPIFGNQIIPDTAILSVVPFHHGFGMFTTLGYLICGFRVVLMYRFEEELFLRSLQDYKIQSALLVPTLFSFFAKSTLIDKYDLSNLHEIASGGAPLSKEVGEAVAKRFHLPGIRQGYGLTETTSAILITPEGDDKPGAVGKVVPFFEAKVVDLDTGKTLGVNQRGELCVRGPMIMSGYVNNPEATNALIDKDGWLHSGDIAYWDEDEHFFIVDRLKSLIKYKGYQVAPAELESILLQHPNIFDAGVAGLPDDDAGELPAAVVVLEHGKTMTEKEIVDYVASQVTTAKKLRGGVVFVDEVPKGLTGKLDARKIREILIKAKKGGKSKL
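Biochemical qHTS of compounds, final roughly 60 µM downward over six points, against 10 nM purified firefly luciferase using Km concentrations of substrates (10 uM D-luciferin, 10 uM ATP) in Tris acetate pH 7.5 buffer; luminescence output.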
NPC1 promoter act: NPC1 promoter activation; Huh7 NPC1 promoter luciferase reporter, 24 h; Potency, µM (highest dose often 9.22 µM), for the others: top-dose activation, actives largely listed as activators; 320,000 compounds, 2.4% hits; AID 485313; note: % of control where 0% means no effect; nearly all actives have a fitted effect of over 60% in size
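Cells: Huh7 expressing luciferase under the NPC1 promoter, 1500/well. Seeded 2 h, compound added, incubated 24 h at 37 °C. Luciferase reagent, 10 min ambient, then luminescence.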
Starred values were filed as active, the others as inactive; ? = inconclusive; / = no result given; [ ] = another dose, or the depositor's remark. Hits are enriched below; roughly 9.4% of the tested compounds scored in any of these assays. Calls come from the whole dose curve; as a rule, active = well fitted curve in the direction sought with a large enough effect; inconclusive = small, poorly fitted or top-dose-only effect, or another doubt; inactive = no such curve, though single readings can be large; an effect the other way counts as inactive or inconclusive. Potency is the fitted concentration of half-maximal effect.

SMILES	ELG1 genotoxic	Rab9 prom act	SMN2 splice enh	ELG1 repair inh	FLuc counter	NPC1 promoter act
Cc1ccc(C)c(N2CCN(C(=O)c3cc(S(=O)(=O)N4CCCC4)c[nH]3)CC2)c1	/	/	/	/	-2%	/
O=C(c1ccccc1F)N(Cc1ccc(F)cc1)C1CCS(=O)(=O)C1 (configuration not stated)	0%	-5%	9%	1%	1%	1%
Cc1c(C)c2ccc(OCC(=O)Nc3cccnc3)cc2oc1=O	?	3%	/	?	?	13%
COc1ccccc1/C=C1\Oc2cc(OC(=O)N3CCOCC3)ccc2C1=O	4%	14%	/	35%	11µM*	19%
O=C(Nc1ccn(Cc2ccccc2F)n1)c1ccc(COc2cccc(Br)c2)cc1	?	1.8µM*	?	?	6.7µM*	1.6µM*
CC1CCc2nc(/C(C#N)=C/c3ccncc3)sc2C1 (configuration not stated)	?	3.2µM*	18µM*	?	9.5µM*	2.8µM*
COC(=O)c1c(NC(=O)c2ccco2)sc2c1CCC2	3%	5%	-22%	14%	-9%	6%
Cc1ccn2c(NC(=O)c3ccccc3)c(-c3cccs3)nc2c1	0%	3%	0%	20%	-16%	-1%
Cn1c(CCNC(=O)c2ccco2)nc2cc(NC(=O)c3ccco3)ccc21	?	?	11µM*	?	24µM*	?
COc1nc(-c2ccccc2)ccc1-c1noc(C)n1	/	/	14%	/	?	/
Cc1ccc(OCc2cc(C(=O)N3CCC(Oc4cccnc4)CC3)no2)cc1C	-4%	0%	/	-21%	-19%	-4%
CCOc1ccc(N(C)c2ccc(/C=C3/SC(=S)NC3=O)cc2)cc1	-2%	-4%	/	-15%	?	0%
CCCCn1nnc(NC(=O)c2cc3ccccc3o2)n1	6.5µM*	1.6µM*	?	?	?	3.2µM*
Cc1ccc(OCC(=O)NNC(=O)c2ccco2)c(C)c1	11%	2%	/	?	12µM*	12%
C=CCn1c(SCC(=O)Nc2ccccc2C)nnc1-c1ccncc1	-2%	4%	5%	1%	0%	1%
O=C(NC1CCCC1)c1cc(-c2cccc(Cl)c2)on1	18µM*	2.8µM*	/	?	15µM*	2.8µM*
COc1ccc2oc(=N)c(C(=O)Nc3ccccc3Cl)cc2c1	?	2.5µM*	/	?	0.54µM*	3.5µM*
COc1ccc(/C=C/C(=O)O)cc1S(=O)(=O)N1CCc2ccccc2C1	-3%	3%	-5%	?	-6%	1%
CCOCCCNC(=O)C1CCN(c2cc(C)nc3c(-c4ccc(Cl)cc4)c(C)nn23)CC1	/	/	11%	/	0%	/
Cc1nc(-c2ccc(F)cc2)sc1CCNC(=O)c1ccccc1	/	/	/	/	-20%	/
CC(=O)c1c(C)[nH]c(C(=O)Nc2ccc(S(=O)(=O)N(C)C)cc2)c1C	8%	2%	/	?	-2%	-9%
CC1OC(OC2C(CO)OC(OC3C(CO)OC(O)C(O)C3O)C(O)C2O)C(O)C(O)C1NC1C=C(CO)C(O)C(O)C1O (configuration not stated)	/	/	-21%	/	/	/
COc1ccc(C(=O)/C=C/c2ccccc2)c(OC)c1	4%	?	/	?	4.8µM*	?
COc1cc2ccccc2cc1C(=O)NC(=S)Nc1cccc(C(=O)O)c1	17%	2.2µM*	20%	?	13µM*	?
O=C1/C(=C/c2ccc(Cl)cc2)NC(=S)N1Cc1cccnc1	-9%	0%	/	-9%	-11%	-1%
SMILES	ELG1 genotoxic	Rab9 prom act	SMN2 splice enh	ELG1 repair inh	FLuc counter	NPC1 promoter act
CC(C)NC(=O)C1CCC(Cn2c(=O)c3sccc3n(CC(=O)N3CCCC3)c2=O)CC1 (configuration not stated)	/	/	/	/	3%	/
O=C(CSc1ncccn1)NCc1ccccc1Cl	18µM*	1.4µM*	13µM*	?	27µM*	4µM*
COn1c(-c2ccccc2)nc2ncccc21	0%	9%	/	2%	-2%	-4%
COc1ccc(-c2csc(NC(=O)c3ccccc3C(=O)O)n2)cc1	0%	-2%	-51%	21%	15µM*	-4%
O=C(Nc1cccnc1)c1cc(-c2cccs2)on1	1%	?	-12%	-5%	1.7µM*	0%
C/C(N)=C(/C#N)C(=O)CSc1nc2ccccc2c(=O)n1-c1ccc(C)cc1	-3%	-4%	-41%	7.3µM*	2%	3%
COc1nc(C)ccc1-c1noc(-c2ccccn2)n1	1.2µM*	0.56µM*	8.9µM*	?	6µM*	1.3µM*
COC(=O)C(Cc1ccccc1)NC(=O)c1ccc(C)cc1 (configuration not stated)	-9%	5%	-8%	11%	6µM*	-4%
O=C(Nc1cccc(Cl)c1)Nc1ccccc1C(=O)NCc1ccco1	1%	7%	9%	3%	19µM*	3%
Cn1cc(C(=O)O)c(=O)c2cc(S(=O)(=O)N3CCOCC3)ccc21	/	/	/	/	-4%	/
COc1ccccc1/C=C/c1nc2ccc(OC(C)=O)cc2c(=O)o1	1%	3%	/	-1%	?	-2%
CN1CCN(CCCNN)CC1	/	/	-1%[9.22 µM]	/	/	/
Cc1ccc(C(=O)O/N=C(\N)c2nonc2N)cc1	?	11%	18%	?	0.48µM*	3%
Cc1ccc(C)c(S(=O)(=O)N2CCN(C(=O)c3ccc(OCc4c(C)noc4C)cc3)CC2)c1	2%	0%	/	16µM*	0%	-6%
O=C(O)c1cc([N+](=O)[O-])ccc1N1CCC(Cc2ccccc2)CC1	3%	-4%	/	-6%	1%	-1%
COc1ccccc1NC(=O)CN(Cc1ccco1)C(=O)c1cncc(Br)c1	-4%	10%	/	-12%	0%	0%
